According to PubChem BioAssay (NCI):
The panel holds about 83,000 compounds, 20% with a hit somewhere; the sample as a whole holds those more often.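 Treatment: one concentration, 48 hours, 96-well format. Scoring: percent growth, with anything below 10 considered active.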 Values without a mark were called inactive. The source made the active and inactive calls.

Experiments:
Assay in all cases: NCI-60 one-dose screen, 48 h (100 = growth as untreated, 0 = no growth, -100 = all killed)
Details in all cases: 10 µM unless noted
HCT-15 colon = tested on: HCT-15 colon
HT29 colon = tested on: HT29 colon
SNB-75 CNS = tested on: SNB-75 CNS
SNB-19 CNS = tested on: SNB-19 CNS
PC-3 prostate = tested on: PC-3 prostate
SK-MEL-5 melanoma = tested on: SK-MEL-5 melanoma
UACC-62 melanoma = tested on: UACC-62 melanoma
LOX IMVI melanoma = tested on: LOX IMVI melanoma
SK-MEL-28 melanoma = tested on: SK-MEL-28 melanoma
U251 CNS = tested on: U251 CNS

SMILES	growth (HCT-15 colon)	growth (HT29 colon)	growth (SNB-75 CNS)	growth (SNB-19 CNS)	growth (PC-3 prostate)	growth (SK-MEL-5 melanoma)	growth (UACC-62 melanoma)	growth (LOX IMVI melanoma)	growth (SK-MEL-28 melanoma)	growth (U251 CNS)
C[C@@H]1C[C@@H]([C@@H](CC2CC(=O)NC(=O)C2)OC(=O)CC(=O)c2ccccc2)C(=O)[C@@H](C)C1	8.97% (active)	10.4%	17.8%	18.9%	12.3%	7.03% (active)	11.2%	11.3%	13.5%	
O=C1Nc2ccc(C(=O)O)c(O)c2C1=O	110%	117%	103%	107%			101%	54.5%	111%	106%
Cn1ccnc1C(=O)/C=C/c1ccc(C(=O)Nc2nc3ccccc3[nH]2)cc1	24.3%	8.78% (active)	-17% (active)	41.1%	38.1%	83.1%	74.7%	11.5%	89.7%	
O=C1CSC(c2ccccc2Cl)N1c1nnc(Cn2nnc3ccccc32)o1 (centres undefined)	74.8%	81.2%	81.6%	83.3%		79.3%	63.8%	85.9%	92.8%	77.6%
Nc1ccc2c(c1)C(=O)c1cc(Cl)c(Cl)cc1-2	103%	104%	68.7%	96.6%		98%	77.9%	86%	122%	90.4%
[N-]=[N+]=NCc1ncc(-c2ccc(C(F)(F)F)cc2)c(NC2CCCCCC2)n1	80.2% [50 µM]	69.8% [50 µM]	65.8% [50 µM]	85.2% [50 µM]		84.2% [50 µM]	79.2% [50 µM]	82.2% [50 µM]	98.1% [50 µM]	73% [50 µM]
COc1cc(C(=O)c2cc3c(cc2C)OCO3)cc(OC)c1OC	19.6%	3.84% (active)	22.7%	50.7%	18.1%	0.803% (active)	32.7%	19.7%	46.6%	
CC(=O)Nc1ccc(C(=O)COc2cccc(/C=C3\CCc4ccccc4C3=O)c2)cc1	89%	101%	78.7%	94.1%	76.1%	64.4%	83.6%	71.5%	109%	
COc1cccc(/C=C2\Cc3ccccc3C2=O)c1	100%	100%	104%	94.2%	87.5%	100%	98.9%	99.5%	113%	
CCCCCCCCCCCCCCCCCC1=NC(C)(CO)CO1 (centres undefined)	92.4%	92.8%	120%	101%	73.4%	97.1%	86.7%	98%	109%	
CC(=O)c1nn(-c2ccccc2)c(=Nc2ccccc2)cc1C	93.9%	95.5%	76.2%	92.4%	80.3%	98.9%	94.8%	98.4%	109%	
Cn1c(N2N=C(c3ccc(Cl)cc3)CC2c2ccccc2)nc(-c2ccccc2)c(C#N)c1=O (centres undefined)	80%	79.3%	91.4%	88.8%	49.7%	54.7%	58.9%	70.9%	94.5%	
CC(C)=CCNc1ncnc2c1ncn2C1OC(COP(=O)(O)O)C(O)C1O (centres undefined)	31.6%	31.6%	65.2%	89.5%	12%	81.1%	69.6%	-61.3% (active)	85.7%	
O=C1c2cccc3c([N+](=O)[O-])ccc(c23)C(=O)N1CCCCl	-82.6% [100 µM] (active)	-63.2% [100 µM] (active)	-98.6% [100 µM] (active)	-97.8% [100 µM] (active)	-90.8% [100 µM] (active)	-95.6% [100 µM] (active)	-96.3% [100 µM] (active)	-85.5% [100 µM] (active)	-97.3% [100 µM] (active)	
Cc1ncc(C(=O)Nc2ccc(CN3CCN(C)CC3)c(C(F)(F)F)c2)cc1C#Cc1cncc2ncccc12	48.4%	32.4%	74.4%	107%	90.6%	37.5%	40.7%	10.8%	16.3%	
